Measurements: PMC7862700, “An all-to-all approach to the identification of sequence-specific readers for epigenetic DNA modifications on cytosine”

Legend:
Experiment in all cases: DAPPL (digital affinity profiling via proximity ligation, sequencing); 10 mM Tris-HCl pH 7.5, 50 mM NaCl, 1 mM DTT, 4% glycerol, room temperature, 30 min; GST-TFs on glutathione beads, 16-mer random dsDNA library, 0.1% formaldehyde crosslink after washing; high values mean tight binding
FLI1 = molecular target: T1, FLI1 (Homo sapiens, UniProt Q01543 1-452); conditions: protein: recombinant; tags: N-terminal GST; dsDNA, one strand shown
T1 sequence: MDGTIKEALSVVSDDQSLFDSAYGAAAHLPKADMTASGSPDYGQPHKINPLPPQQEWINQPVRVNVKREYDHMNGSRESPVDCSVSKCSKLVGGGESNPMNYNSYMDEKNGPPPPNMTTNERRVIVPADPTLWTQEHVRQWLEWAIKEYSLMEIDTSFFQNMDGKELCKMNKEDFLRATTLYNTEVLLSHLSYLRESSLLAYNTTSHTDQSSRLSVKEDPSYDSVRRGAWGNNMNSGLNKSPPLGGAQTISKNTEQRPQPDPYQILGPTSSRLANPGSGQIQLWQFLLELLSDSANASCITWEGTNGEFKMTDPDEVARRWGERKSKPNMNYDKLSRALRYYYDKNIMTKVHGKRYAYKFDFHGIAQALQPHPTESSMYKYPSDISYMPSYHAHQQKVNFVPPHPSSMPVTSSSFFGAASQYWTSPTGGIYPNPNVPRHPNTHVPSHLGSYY
Procedure, shortened: (§1)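 Human transcription factors carrying a GST fusion were produced in yeast, bound to glutathione beads, tagged with DNA barcodes and pooled together with a tag-only sample. Each pool was held with 200 nmole of a random double-stranded 16-mer DNA library in Tris/NaCl/DTT/glycerol buffer for 30 min at room temperature, then washed, crosslinked in 0.1% formaldehyde, proximity-ligated with BsaI/T4 ligase (1 h, 37 °C), PCR-amplified and sequenced on an Illumina NextSeq500. Binding signal is the read frequency of each hexamer for a given factor divided by its frequency in the tag-only sample.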

ELK1 = molecular target: T2, ELK1 (Homo sapiens, UniProt P19419 1-428); conditions: protein: recombinant; tags: N-terminal GST; dsDNA, one strand shown
T2 sequence: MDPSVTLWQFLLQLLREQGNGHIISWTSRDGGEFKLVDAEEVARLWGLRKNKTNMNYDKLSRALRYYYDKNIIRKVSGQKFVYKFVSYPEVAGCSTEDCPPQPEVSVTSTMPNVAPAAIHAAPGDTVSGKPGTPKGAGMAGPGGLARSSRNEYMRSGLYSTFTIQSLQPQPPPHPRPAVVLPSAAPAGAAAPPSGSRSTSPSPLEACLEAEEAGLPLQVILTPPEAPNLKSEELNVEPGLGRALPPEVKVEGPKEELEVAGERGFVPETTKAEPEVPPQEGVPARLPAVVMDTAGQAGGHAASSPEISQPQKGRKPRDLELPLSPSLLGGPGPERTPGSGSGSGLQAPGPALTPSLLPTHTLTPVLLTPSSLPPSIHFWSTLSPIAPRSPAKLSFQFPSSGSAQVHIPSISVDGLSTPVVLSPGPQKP
Procedure, shortened: as §1

GABPA = molecular target: T3, GABPA (Homo sapiens, UniProt Q06546 1-454); conditions: protein: recombinant; tags: N-terminal GST; dsDNA, one strand shown
T3 sequence: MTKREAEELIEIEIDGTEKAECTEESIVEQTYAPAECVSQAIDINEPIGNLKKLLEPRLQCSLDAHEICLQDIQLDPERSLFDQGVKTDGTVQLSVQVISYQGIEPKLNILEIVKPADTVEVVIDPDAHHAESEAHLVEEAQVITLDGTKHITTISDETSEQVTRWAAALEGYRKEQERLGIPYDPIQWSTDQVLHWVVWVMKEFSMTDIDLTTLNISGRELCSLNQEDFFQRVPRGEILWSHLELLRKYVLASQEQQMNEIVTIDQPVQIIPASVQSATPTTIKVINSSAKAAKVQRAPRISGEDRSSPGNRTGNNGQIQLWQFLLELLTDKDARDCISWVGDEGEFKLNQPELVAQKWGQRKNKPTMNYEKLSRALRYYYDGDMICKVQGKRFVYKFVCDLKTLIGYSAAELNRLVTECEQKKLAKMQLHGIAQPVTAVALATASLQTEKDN
Procedure, shortened: as §1

ERG = molecular target: T4, ERG (Homo sapiens, UniProt P11308 1-479); conditions: protein: recombinant; tags: N-terminal GST; dsDNA, one strand shown
T4 sequence: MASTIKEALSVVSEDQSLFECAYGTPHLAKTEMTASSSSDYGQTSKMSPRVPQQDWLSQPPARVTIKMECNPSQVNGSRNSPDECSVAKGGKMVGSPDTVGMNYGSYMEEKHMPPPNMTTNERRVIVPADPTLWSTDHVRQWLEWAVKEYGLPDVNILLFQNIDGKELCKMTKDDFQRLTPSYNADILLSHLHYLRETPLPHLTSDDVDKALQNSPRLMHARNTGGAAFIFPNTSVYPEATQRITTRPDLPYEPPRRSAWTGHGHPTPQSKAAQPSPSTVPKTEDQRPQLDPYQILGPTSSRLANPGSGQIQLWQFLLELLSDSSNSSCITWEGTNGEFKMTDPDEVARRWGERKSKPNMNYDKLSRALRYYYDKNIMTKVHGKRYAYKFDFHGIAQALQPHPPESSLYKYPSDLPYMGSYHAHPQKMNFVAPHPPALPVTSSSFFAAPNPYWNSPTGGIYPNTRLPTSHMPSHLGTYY
Procedure, shortened: as §1

ELF1 = ELF1 (Homo sapiens, UniProt P32519 1-619); conditions: protein: recombinant; tags: N-terminal GST; dsDNA, one strand shown
Procedure, shortened: as §1

EHF = molecular target: T5, EHF (Homo sapiens, UniProt Q9NZC4 1-300); conditions: protein: recombinant; tags: N-terminal GST; dsDNA, one strand shown
T5 sequence: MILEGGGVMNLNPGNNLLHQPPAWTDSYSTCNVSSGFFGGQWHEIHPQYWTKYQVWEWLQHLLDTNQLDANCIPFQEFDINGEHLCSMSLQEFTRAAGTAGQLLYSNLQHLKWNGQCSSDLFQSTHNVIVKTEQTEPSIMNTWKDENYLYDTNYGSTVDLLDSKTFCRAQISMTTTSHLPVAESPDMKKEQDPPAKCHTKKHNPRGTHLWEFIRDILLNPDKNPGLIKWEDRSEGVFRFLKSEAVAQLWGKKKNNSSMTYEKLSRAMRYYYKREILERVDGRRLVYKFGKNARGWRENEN
Procedure, shortened: as §1

SPI1 = SPI1 (Homo sapiens, UniProt P17947 1-270); conditions: protein: recombinant; tags: N-terminal GST; dsDNA, one strand shown
Procedure, shortened: as §1

SPIB = SPIB (Homo sapiens, UniProt Q01892 1-262); conditions: protein: recombinant; tags: N-terminal GST; dsDNA, one strand shown
Procedure, shortened: as §1

ELK3 = molecular target: T6, ELK3 (Homo sapiens, UniProt P41970 1-407); conditions: protein: recombinant; tags: N-terminal GST; dsDNA, one strand shown
T6 sequence: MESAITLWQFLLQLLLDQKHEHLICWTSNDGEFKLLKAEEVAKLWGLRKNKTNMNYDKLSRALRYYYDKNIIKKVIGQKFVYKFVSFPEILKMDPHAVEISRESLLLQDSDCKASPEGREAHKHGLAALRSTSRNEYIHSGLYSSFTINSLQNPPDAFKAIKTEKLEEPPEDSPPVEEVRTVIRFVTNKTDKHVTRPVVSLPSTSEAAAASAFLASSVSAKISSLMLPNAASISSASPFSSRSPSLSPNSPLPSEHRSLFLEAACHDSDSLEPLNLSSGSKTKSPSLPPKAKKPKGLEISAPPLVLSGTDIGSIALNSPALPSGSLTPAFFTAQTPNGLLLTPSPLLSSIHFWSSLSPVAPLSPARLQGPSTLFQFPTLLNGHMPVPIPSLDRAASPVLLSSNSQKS
Procedure, shortened: as §1

FEV = molecular target: T7, FEV (Homo sapiens, UniProt Q99581 1-238); conditions: protein: recombinant; tags: N-terminal GST; dsDNA, one strand shown
T7 sequence: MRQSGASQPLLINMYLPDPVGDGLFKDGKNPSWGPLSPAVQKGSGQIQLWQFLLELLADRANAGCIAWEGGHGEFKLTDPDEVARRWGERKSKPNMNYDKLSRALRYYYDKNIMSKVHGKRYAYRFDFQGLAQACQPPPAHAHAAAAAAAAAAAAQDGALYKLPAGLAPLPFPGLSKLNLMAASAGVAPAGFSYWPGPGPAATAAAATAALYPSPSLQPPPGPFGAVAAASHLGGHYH
Procedure, shortened: as §1

ETV5 = ETV5 (Homo sapiens, UniProt P41161 1-510); conditions: protein: recombinant; tags: N-terminal GST; dsDNA, one strand shown
Procedure, shortened: as §1

HSF1 = HSF1 (Homo sapiens, UniProt Q00613 1-529); conditions: protein: recombinant; tags: N-terminal GST; chain copies: 3; dsDNA, one strand shown
Procedure, shortened: as §1

SPIC = molecular target: T8, SPIC (Homo sapiens, UniProt Q8N5J4 1-248); conditions: protein: recombinant; tags: N-terminal GST; dsDNA, one strand shown
T8 sequence: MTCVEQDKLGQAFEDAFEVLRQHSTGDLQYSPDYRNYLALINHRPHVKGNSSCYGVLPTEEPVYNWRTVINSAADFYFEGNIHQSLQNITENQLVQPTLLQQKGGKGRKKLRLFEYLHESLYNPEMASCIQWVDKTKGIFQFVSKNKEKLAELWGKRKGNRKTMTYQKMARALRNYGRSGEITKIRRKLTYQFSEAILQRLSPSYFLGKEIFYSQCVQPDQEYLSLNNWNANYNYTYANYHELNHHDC
Procedure, shortened: as §1

ELF4 = ELF4 (Homo sapiens, UniProt Q99607 1-663); conditions: protein: recombinant; tags: N-terminal GST; dsDNA, one strand shown
Procedure, shortened: as §1

ELK4 = molecular target: T9, ELK4 (Homo sapiens, UniProt P28324-2 1-405); conditions: protein: recombinant; tags: N-terminal GST; dsDNA, one strand shown
T9 sequence: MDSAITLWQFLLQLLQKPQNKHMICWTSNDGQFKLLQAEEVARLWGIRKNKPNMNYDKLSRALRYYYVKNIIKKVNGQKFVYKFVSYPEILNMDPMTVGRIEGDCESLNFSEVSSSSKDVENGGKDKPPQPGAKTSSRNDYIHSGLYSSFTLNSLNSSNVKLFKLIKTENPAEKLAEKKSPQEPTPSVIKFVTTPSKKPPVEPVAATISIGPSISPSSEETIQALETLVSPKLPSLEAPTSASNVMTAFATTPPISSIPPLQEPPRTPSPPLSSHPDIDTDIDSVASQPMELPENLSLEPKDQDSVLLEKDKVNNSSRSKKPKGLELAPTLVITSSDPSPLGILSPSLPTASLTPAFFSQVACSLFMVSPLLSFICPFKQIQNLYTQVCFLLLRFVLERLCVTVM
Procedure, shortened: as §1

ETV2 = molecular target: T10, ETV2 (Homo sapiens, UniProt O00321 1-342); conditions: protein: recombinant; tags: N-terminal GST; dsDNA, one strand shown
T10 sequence: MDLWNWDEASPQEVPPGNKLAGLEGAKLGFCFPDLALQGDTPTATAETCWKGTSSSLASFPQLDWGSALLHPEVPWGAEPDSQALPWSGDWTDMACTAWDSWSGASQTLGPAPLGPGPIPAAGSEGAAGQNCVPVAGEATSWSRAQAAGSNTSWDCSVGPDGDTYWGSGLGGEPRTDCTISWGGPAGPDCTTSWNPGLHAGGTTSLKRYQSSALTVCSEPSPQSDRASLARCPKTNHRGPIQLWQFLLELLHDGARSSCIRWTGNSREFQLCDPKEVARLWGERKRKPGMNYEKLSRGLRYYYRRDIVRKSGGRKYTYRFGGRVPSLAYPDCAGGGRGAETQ
Procedure, shortened: as §1

ELF3 = molecular target: T11, ELF3 (Homo sapiens, UniProt P78545 1-371); conditions: protein: recombinant; tags: N-terminal GST; dsDNA, one strand shown
T11 sequence: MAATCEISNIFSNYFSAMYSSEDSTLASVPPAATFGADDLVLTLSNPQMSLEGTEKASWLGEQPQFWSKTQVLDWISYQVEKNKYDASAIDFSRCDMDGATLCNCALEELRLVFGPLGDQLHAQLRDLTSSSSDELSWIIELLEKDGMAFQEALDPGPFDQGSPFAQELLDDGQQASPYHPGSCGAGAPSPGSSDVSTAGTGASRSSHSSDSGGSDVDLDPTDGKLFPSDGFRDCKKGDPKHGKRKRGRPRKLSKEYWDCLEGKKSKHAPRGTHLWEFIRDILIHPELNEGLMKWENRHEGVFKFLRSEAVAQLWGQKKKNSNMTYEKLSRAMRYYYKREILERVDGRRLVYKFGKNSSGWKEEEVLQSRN
Procedure, shortened: as §1

CRX = CRX (Homo sapiens, UniProt O43186 1-299); conditions: protein: recombinant; tags: N-terminal GST; dsDNA, one strand shown
Procedure, shortened: as §1

ETV1 = ETV1 (Homo sapiens, UniProt P50549 1-477); conditions: protein: recombinant; tags: N-terminal GST; dsDNA, one strand shown
Procedure, shortened: as §1

ELF1, sequence (P32519 whole entry): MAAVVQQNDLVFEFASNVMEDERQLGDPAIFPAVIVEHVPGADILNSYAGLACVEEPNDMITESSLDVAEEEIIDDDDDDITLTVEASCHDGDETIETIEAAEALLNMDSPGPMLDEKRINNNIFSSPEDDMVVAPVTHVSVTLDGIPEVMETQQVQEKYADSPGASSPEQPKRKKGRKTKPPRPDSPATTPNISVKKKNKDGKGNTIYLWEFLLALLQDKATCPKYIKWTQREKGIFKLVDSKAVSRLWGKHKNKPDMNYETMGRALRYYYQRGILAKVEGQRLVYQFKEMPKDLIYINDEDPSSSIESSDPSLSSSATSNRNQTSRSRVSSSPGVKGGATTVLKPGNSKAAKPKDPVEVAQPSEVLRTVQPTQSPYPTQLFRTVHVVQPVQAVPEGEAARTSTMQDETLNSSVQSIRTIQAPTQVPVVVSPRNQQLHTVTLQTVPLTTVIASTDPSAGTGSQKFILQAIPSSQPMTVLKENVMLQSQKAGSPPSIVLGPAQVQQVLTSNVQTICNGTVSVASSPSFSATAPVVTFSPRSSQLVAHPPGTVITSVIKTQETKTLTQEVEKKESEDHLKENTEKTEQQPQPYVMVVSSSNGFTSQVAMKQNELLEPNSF
HSF1, sequence (Q00613 whole entry): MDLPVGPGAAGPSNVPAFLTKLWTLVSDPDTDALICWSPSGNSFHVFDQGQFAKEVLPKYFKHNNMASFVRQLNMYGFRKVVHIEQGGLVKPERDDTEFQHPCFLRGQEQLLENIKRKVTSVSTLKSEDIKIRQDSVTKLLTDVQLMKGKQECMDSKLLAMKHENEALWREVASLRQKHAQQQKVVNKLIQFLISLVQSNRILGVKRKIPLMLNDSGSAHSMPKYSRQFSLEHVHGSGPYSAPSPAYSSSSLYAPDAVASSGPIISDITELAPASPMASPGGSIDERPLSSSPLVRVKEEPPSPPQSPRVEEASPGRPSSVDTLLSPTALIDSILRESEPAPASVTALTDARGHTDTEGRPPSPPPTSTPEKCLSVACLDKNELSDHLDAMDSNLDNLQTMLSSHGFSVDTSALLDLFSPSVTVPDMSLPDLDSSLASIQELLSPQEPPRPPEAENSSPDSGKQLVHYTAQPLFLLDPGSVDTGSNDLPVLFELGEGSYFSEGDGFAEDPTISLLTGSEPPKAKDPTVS
ELF4, sequence (Q99607 whole entry): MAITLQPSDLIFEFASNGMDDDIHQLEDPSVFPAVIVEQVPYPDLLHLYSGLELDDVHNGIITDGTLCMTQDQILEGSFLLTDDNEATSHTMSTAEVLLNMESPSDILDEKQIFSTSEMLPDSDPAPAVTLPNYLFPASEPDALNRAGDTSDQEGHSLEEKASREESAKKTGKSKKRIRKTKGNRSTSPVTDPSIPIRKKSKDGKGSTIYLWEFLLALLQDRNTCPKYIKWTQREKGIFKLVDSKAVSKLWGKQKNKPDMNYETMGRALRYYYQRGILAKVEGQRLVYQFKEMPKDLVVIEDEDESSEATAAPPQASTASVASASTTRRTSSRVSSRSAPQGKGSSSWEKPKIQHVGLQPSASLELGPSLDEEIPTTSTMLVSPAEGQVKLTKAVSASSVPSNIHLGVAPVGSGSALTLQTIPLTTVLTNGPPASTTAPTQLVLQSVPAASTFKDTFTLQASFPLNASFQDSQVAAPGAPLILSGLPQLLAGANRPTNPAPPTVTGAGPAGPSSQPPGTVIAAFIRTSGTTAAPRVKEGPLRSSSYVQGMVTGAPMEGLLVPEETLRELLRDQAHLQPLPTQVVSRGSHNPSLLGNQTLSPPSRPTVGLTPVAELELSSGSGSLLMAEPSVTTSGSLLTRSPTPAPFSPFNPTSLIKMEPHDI
CRX, sequence (O43186 whole entry): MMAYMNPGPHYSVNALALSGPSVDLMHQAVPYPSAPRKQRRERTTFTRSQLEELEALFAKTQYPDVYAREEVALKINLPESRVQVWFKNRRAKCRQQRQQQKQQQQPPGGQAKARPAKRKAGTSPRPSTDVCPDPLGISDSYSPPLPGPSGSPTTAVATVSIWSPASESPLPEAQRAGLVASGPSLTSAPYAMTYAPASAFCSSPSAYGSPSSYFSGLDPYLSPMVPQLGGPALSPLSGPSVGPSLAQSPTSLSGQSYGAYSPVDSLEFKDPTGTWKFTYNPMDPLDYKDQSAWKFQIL
SPIB, sequence (Q01892 whole entry): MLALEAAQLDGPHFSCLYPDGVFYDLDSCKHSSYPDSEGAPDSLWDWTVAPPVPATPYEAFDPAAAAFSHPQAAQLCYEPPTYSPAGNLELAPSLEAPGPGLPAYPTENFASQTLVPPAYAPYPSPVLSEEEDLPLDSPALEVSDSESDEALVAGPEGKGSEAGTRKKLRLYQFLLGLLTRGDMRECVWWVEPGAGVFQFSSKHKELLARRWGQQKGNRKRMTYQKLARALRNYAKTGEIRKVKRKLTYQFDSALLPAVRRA
ETV1, sequence (P50549 whole entry): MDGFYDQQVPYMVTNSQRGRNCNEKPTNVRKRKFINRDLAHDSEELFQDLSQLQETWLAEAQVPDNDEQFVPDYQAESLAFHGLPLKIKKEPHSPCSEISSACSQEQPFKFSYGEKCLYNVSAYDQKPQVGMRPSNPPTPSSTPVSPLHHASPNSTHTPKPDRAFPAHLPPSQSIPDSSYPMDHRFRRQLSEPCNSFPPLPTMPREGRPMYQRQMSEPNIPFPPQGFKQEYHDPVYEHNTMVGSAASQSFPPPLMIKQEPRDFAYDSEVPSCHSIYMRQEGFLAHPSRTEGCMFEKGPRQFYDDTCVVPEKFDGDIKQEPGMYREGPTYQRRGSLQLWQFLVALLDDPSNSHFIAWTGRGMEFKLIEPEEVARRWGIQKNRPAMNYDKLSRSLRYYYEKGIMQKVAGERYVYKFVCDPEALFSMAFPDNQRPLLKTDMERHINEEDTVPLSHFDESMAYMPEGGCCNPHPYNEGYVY
ETV5, sequence (P41161 whole entry): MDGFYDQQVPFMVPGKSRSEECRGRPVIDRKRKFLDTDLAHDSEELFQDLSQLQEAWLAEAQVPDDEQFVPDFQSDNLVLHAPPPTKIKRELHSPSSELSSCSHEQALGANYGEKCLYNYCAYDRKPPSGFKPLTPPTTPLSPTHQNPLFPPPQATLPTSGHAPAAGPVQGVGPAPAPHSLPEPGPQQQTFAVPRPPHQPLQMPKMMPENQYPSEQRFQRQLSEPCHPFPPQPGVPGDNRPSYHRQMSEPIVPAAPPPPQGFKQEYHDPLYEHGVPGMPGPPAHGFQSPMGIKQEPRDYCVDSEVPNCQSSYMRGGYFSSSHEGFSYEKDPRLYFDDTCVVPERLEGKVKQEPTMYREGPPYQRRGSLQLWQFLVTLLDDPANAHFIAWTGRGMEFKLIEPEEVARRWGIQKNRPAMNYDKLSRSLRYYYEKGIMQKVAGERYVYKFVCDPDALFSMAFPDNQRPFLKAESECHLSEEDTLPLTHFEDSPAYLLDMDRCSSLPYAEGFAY

CCTCCG
binding signal (FLI1): 1.18 fold enrichment (6-mer frequency, TF over GST control) | binding signal (ELK1): 1.55 fold enrichment (6-mer frequency, TF over GST control) | binding signal (GABPA): 1.41 fold enrichment (6-mer frequency, TF over GST control) | binding signal (ERG): 1.35 fold enrichment (6-mer frequency, TF over GST control) | binding signal (ELF1): 1.32 fold enrichment (6-mer frequency, TF over GST control) | binding signal (EHF): 1.24 fold enrichment (6-mer frequency, TF over GST control) | binding signal (SPI1): 1.41 fold enrichment (6-mer frequency, TF over GST control) | binding signal (SPIB): 1.48 fold enrichment (6-mer frequency, TF over GST control) | binding signal (ELK3): 1.38 fold enrichment (6-mer frequency, TF over GST control) | binding signal (FEV): 1.45 fold enrichment (6-mer frequency, TF over GST control) | binding signal (ETV5): 1.34 fold enrichment (6-mer frequency, TF over GST control) | binding signal (HSF1): 1.01 fold enrichment (6-mer frequency, TF over GST control) | binding signal (SPIC): 1.62 fold enrichment (6-mer frequency, TF over GST control) | binding signal (ELF4): 1.38 fold enrichment (6-mer frequency, TF over GST control) | binding signal (ELK4): 1.36 fold enrichment (6-mer frequency, TF over GST control) | binding signal (ETV2): 1.33 fold enrichment (6-mer frequency, TF over GST control) | binding signal (ELF3): 1.32 fold enrichment (6-mer frequency, TF over GST control) | binding signal (CRX): 1.07 fold enrichment (6-mer frequency, TF over GST control) | binding signal (ETV1): 1.4 fold enrichment (6-mer frequency, TF over GST control)
